PubChem BioAssay AID652122 (NMMLSC, 2013)
Active and inactive are the calls of the source.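 How the source made its calls: active means at least 15% of cells fluorescing red and green at top dose, and half-maximal dose below 10 µM; inactive means the rest.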

Assay: inducers of GFP+/MAC1+ phenotype in HoxA9-arrested cells – cell-based, wild-type HoxA9, flow cytometry, Powder Set01 subset01, dose response (AID 652122)
Conditions: HoxA9 wt myeloid cells; series mostly up to 10 µM; percent double positive (differentiation): at the top concentration

Percent double positive (differentiation), inactive:
Cc1ccc(Nc2nc(=O)c3cccnc3s2)c(Br)c1 14.1%, O=C(CCNC(=O)c1ccc(Cl)cc1)NC1CCCc2ccccc21 (stereo not drawn) 9.24%, O=C(O)c1cccnc1Nc1ccc(Cl)cc1 16.6%
